Source: PubChem BioAssay (National Center for Advancing Translational Sciences (NCATS))
This is a sample that favours compounds with a hit; in the whole collection about 19% have one here.
TDP1 block: TDP1 (human) enzyme inhibition. Q9NUW8. recombinant TDP1, AlphaScreen DNA substrate cleavage. Potency, µM (titrated, usually from 130 µM), for the others: at the highest dose activity change, negative = inhibition, most hits filed as inhibitors. 0.28% of 350,000 active. AID 485290; note: potency is the fitted concentration of half-maximal effect; nearly all actives have a fitted effect of over 40% in size
Target sequence (Q9NUW8 whole entry, looked up): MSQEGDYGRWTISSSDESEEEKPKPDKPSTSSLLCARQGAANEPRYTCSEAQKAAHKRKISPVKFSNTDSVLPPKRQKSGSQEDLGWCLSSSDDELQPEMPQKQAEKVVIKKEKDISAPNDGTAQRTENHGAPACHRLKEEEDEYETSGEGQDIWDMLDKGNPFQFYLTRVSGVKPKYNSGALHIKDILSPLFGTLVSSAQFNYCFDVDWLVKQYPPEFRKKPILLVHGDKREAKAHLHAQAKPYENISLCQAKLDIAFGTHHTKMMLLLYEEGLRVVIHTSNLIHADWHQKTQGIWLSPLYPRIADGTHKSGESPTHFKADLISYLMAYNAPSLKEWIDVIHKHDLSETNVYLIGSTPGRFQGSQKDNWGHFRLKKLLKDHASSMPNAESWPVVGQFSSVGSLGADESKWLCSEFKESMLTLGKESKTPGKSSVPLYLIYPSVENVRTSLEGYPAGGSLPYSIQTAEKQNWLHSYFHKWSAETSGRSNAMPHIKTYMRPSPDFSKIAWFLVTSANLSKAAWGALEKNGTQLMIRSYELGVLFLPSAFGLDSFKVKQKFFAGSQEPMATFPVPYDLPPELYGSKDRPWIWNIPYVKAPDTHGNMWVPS
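E. coli-derived human Tdp1, 1 nM final. Cpd preinc 15 min RT; substrate 15 nM final, 5 min RT; AS bead mix 10 ug/ml final, 10 min RT. Signal loss = tyrosine-FITC cleavage. No-enzyme wells = max signal.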
TDP1 cell noCPT: qHTS for Inhibitors of human tyrosyl-DNA phosphodiesterase 1 (TDP1): qHTS in cells in absence of CPT; Potency, µM (highest dose often 46.2 µM), without a hit: at the top dose activity change, negative = growth inhibition, usual class: inhibitors; AID 686978, 2013; 15% of 420,000 active; DT40 Tdp1-/- hTDP1 cells, no CPT, ATP luminescence, 48 h; note: potency is the fitted concentration of half-maximal effect; nearly all actives have a fitted effect of over 55% in size
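Luminescent ATP content (CellTiter-Glo) served as the growth readout. Knockout chicken DT40 cells expressing human TDP1 were exposed to compounds without camptothecin for a minimum 48 hr at 37 °C.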
DT40 TDP1 CPT: DT40-hTDP1 cell growth loss with CPT | chicken DT40 Tdp1-/-;hTDP1 cells + 20 nM CPT, ATP luminescence, 48 h | Potency, µM (highest dose often 46.2 µM), inactives show top-dose activity change, negative = growth inhibition, usual class: inhibitors | 12% of 420,000 active; note: potency is the fitted concentration of half-maximal effect; nearly all actives have a fitted effect of over 55% in size
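Cell growth measured by CellTiter-Glo luminescence after a minimum 48 h, 37 C compound exposure with 20 nM CPT in Tdp1-knockout DT40 cells stably expressing hTDP1, seeded 400/well; qHTS titration format.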
IL-1B inflam inh: inflammasome signaling inhibition, IL-1 beta readout. activity change, % at 57.5 µM. AID 743279. THP-1 LPS/ATP IL-1B secretion, AlphaLISA, 16 h; active compounds read low. 4.7% of 360,000 active; in the data active = activity change below about -50%; inconclusive = mostly about -30% to -49%
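Secreted IL-1B measured by AlphaLISA bead assay after 16 h compound exposure of THP-1 cells; compounds (final up to 57.5 uM) added 1 h before LPS (250 ng/mL) and ATP (1.25 mM) stimulation; lower signal means less secretion.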
Giardia killer: kills Giardia lamblia. AID 540267. Giardia lamblia trophozoite viability. 0.15% of 340,000 active. activity change, % at 7.66 µM, hits read low; in the data active = activity change below about -80%; inconclusive = between about -30% and that limit;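 note: parasites exposed to compound for two days anaerobically before the ATP read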
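Anaerobic 48 hrs incubation at 37 deg C of 100 trophozoites/well with test compounds; ATPLite 1-Step luminescence, 15-30 min RT, reports cellular ATP as viability.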
ELG1 DNA repair: blocks ELG1-dependent DNA repair in HEK293T cells | HEK293T ELG1-luciferase reporter, luminescence, 16 h; DNA damage induced by 5-fluorouridine | Potency, µM (doses to about 46.1 µM), for the others: at the highest dose activity change, negative = inhibition, actives largely listed as inhibitors | 2.3% of 330,000 active | AID 504467; note: potency is the fitted concentration of half-maximal effect; nearly all actives have a fitted effect of over 55% in size
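Step one: seed 2,000 cells per well. Step two: pin-transfer compound or DMSO alongside 5-fluorouridine. Step three: incubate 16 hr, 37 °C, 5% CO2. Step four: add ONE-Glo, wait 30 min, read luminescence.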
* marks the source's active call; other numbers are inactive results; u = inconclusive; x = no result given; ! = not active in a repeat; [ ] = another dose, or the depositor's remark. Unless noted, calls come from the whole dose curve; as a rule, active = well fitted curve in the direction sought with a large enough effect; inconclusive = small, poorly fitted or top-dose-only effect, or another doubt; inactive = no such curve, though single readings can be large; an effect the other way counts as inactive or inconclusive. % is set by controls: 0 for no effect and ±100 for the full control effect.

SMILES	TDP1 block	TDP1 cell noCPT	DT40 TDP1 CPT	IL-1B inflam inh	Giardia killer	ELG1 DNA repair
Cn1ccnc1C(=O)Cc1ccc([N+](=O)[O-])cc1	x	-23%	9%	-4	7	x
CCOc1ccc2[nH]c3c(NCCCOC)ncnc3c2c1	x	u	u	-54*	28	u
COc1ccc(OC)c(S(=O)(=O)N2CCC(C(=O)Nc3ccccc3)CC2)c1	6%	-40%	2%	11	-4	-7%
CC(=O)c1ccc(N2CCN(C(=O)C3CCN(S(=O)(=O)c4ccc(Br)s4)CC3)CC2)cc1	2%	16µM*	u	x	x	x
O=C(Nc1cccc(-c2csc(Nc3ccccc3)n2)c1)c1ccccc1	2%	21µM*	u	-61*	-17	u
COc1ccc(CNc2cc([N+](=O)[O-])ccc2OC)cc1	-5%	-17%	-19%	-23	4	15%
CCCc1nc2ccc(Cl)cn2c1Cc1cccc(Cl)c1	x	8.2µM*	10µM*	-3	x	x
O=C(CN1CCN(Cc2ccccc2)CC1)Nc1cccc(Cl)c1Cl	x	21µM*	u	-19	x	x
Cc1nc(N2CCOCC2)c2c(C(=O)N3CCN(c4cccc(C(F)(F)F)c4)CC3)c(C)oc2n1	1%	-17%	u	x	x	x
O=C(CSc1ncc(-c2ccc(F)cc2)n1Cc1ccco1)Nc1ccc2c(c1)OCO2	9%	u	29µM*	-64*	6	x
COc1cc(CN2C[C@@H](CO)O[C@@H](n3cnc4c(N5CCN(c6ccccc6)CC5)ncnc43)C2)cc(OC)c1OC	x	15µM*	18µM*	-8	x	x
CC1CCCCC1NC(=O)c1cc2c(=O)n3ccccc3nc2n1C (stereo unspecified)	-4%	16µM*	23µM*	18	26	u
CCN1C(=O)/C(=C/C2=Cc3ccccc3OC2C)SC1=S (stereo unspecified)	x	u	-4%	x	3	16%
Cc1nc(NC(=O)c2ccco2)sc1C(=O)O	x	10µM*	6.5µM*	19	-21	3%
Cc1noc(/C=C/c2ccco2)c1S(=O)(=O)N1CCC(C(=O)N2c3ccccc3CC2C)CC1 (stereo unspecified)	6%	18µM*	15µM*	u	9	u
Cc1ccc(C2=Nc3ccccc3SC(c3cccc([N+](=O)[O-])c3)C2)cc1 (stereo unspecified)	10%	16µM*	u	-17	-7	u
COc1cc(NC(=O)Cn2nc(C(F)(F)F)c3c2CCC3)cc(OC)c1OC	-2%	9.2µM*	u	x	x	x
COc1cc(/C=C(/C#N)c2ccc(C)cc2)ccc1Oc1ccc([N+](=O)[O-])cn1	-4%	u	u	-69*	-1	-1%
CC1Cc2ccccc2N1CC(=O)NC(=O)NC(C)(C)C (stereo unspecified)	6%	7%	5%	65	3	-13%
COc1ccc(OC)c(NC(=O)C(=O)c2cn(CC(=O)N3CCCC3)c3ccccc23)c1	3%	u	u	-19	18	12µM*
Cc1ccc(NC(=O)CN(C)S(=O)(=O)c2ccc3[nH]c4c(c3c2)CCCC4)c(Cl)c1	4%	18µM*	u	x	x	x
CN(C)S(=O)(=O)c1ccc2c(c1)N(CC(=O)NCc1ccc(F)cc1)C(=O)CS2	5%	-23%	-27%	x	x	x
CCn1nc2cc(C(=O)NCc3cc(C(F)(F)F)cc(C(F)(F)F)c3)ccc2c1OC	-3%	-4%	-19%	-57*	-4	u
CN1CC(COCc2ccccc2)Oc2ccccc2S1(=O)=O (stereo unspecified)	0%[56.1 µM]	-23%	u	20	38	7%
COc1ccc(S(=O)(=O)N(C)CC(=O)Nc2ccccc2C(F)(F)F)cc1Cl	4%	-8%	u	13	6	-20%
SMILES	TDP1 block	TDP1 cell noCPT	DT40 TDP1 CPT	IL-1B inflam inh	Giardia killer	ELG1 DNA repair
N#CCCN(Cc1ccccc1)C(C(=O)NC1CCCCC1)C1CC1 (stereo unspecified)	x	15µM*	16µM*	8	x	x
COc1ccc(/C=C/c2ccnc3ccccc23)cc1	x	32µM*	11µM*	x	x	x
Cc1ccc(C(=O)Nc2nc3nc(-c4ccccc4)cc(=O)n3[nH]2)cc1	45µM*	u	-26%	7	u	0%
COC(=O)c1scc(C)c1NC(=O)/C=C/C(=O)O	7%	-18%	12%	7	-3	14%
CCc1nnc(NC(=O)CSc2nnc(-c3ccc(NS(=O)(=O)c4ccccc4)cc3)o2)s1	6%	-2%	4%	12	0	-11%
CCN(CC)c1ccc(/C=N/NC(=S)NCc2ccccc2)cc1	9%	16µM*	u	30	10	-16%
COc1ccc(C2Nc3ccccc3C(=O)N2Cc2ccccc2)cc1COc1ccc(F)cc1 (stereo unspecified)	1%	x	x	x	x	x
COc1ccc(C(=O)Nc2ccccc2N2CCCCC2)cc1[N+](=O)[O-]	4%	u	u	75	-19	u
CCOC(=O)N1CCN(Cc2nc3c(c(=O)n(C)c(=O)n3C)n2Cc2cccc(C)c2)CC1	6%	u	-35%	29	1	18µM*
CC1CC2(C)Oc3ccccc3C3OCC1(COC(=O)Nc1ccccc1)C(C)C32 (stereo unspecified)	-5%[56.1 µM]	u	u	x	x	x
Cc1ccc(C(=O)c2ccccc2C(=O)OCC(=O)NCCc2ccc(Cl)cc2Cl)cc1	0%	u	u	-17	-4	-11%
CC(C)(C)S(=O)(=O)/C(C#N)=N/Nc1ccc(Cl)cc1	2%	15µM*	u	-20	2	-35%
C=CC(C1=CC(=O)C(OC)=CC1=O)c1ccc(O)cc1 (stereo unspecified)	11%[56.1 µM]	u	u	x	x	x
[C-]#[N+]/C(C#N)=C\c1cc(C(C)(C)C)c(O)c(C(C)(C)C)c1	12%	x	x	x	x	x
